# Results from ChEMBL document CHEMBL2218924, “A broad activity screen in support of a chemogenomic map for kinase signalling research and drug discovery” (Biochem J, 2013).
# Columns and labels:
# [1] = molecular target: T1, Ephrin type-B receptor 1 (Homo sapiens) (UniProt P54762); settings: at 10 µM
# T1 sequence (whole entry): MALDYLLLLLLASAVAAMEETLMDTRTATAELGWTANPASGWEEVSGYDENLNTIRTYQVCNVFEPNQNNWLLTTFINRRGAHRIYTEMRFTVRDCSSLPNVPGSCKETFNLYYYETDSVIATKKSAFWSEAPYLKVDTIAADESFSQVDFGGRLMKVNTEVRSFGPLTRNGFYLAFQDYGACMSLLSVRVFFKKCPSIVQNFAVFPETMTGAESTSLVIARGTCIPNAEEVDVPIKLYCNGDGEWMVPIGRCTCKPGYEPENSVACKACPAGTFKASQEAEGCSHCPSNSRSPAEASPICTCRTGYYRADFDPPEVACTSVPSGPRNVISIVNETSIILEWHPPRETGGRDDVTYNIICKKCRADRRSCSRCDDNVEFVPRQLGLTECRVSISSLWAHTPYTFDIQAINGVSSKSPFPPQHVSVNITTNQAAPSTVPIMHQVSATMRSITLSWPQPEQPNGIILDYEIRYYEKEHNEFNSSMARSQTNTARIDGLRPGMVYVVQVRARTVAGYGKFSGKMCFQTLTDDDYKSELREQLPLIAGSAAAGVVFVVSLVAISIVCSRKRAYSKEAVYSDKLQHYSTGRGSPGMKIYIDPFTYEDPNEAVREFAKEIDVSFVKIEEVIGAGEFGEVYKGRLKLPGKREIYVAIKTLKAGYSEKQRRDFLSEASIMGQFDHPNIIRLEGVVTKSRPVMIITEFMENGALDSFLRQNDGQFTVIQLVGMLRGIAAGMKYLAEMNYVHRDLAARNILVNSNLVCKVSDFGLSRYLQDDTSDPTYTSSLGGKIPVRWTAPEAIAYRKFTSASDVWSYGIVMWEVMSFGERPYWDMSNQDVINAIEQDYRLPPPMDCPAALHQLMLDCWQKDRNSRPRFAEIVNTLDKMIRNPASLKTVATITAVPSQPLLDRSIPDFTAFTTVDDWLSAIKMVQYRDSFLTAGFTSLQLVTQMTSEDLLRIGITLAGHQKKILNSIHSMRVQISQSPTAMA
# [2] = molecular target: T2, Ephrin type-B receptor 2 (Homo sapiens) (UniProt P29323); settings: at 1 µM
# T2 sequence (whole entry): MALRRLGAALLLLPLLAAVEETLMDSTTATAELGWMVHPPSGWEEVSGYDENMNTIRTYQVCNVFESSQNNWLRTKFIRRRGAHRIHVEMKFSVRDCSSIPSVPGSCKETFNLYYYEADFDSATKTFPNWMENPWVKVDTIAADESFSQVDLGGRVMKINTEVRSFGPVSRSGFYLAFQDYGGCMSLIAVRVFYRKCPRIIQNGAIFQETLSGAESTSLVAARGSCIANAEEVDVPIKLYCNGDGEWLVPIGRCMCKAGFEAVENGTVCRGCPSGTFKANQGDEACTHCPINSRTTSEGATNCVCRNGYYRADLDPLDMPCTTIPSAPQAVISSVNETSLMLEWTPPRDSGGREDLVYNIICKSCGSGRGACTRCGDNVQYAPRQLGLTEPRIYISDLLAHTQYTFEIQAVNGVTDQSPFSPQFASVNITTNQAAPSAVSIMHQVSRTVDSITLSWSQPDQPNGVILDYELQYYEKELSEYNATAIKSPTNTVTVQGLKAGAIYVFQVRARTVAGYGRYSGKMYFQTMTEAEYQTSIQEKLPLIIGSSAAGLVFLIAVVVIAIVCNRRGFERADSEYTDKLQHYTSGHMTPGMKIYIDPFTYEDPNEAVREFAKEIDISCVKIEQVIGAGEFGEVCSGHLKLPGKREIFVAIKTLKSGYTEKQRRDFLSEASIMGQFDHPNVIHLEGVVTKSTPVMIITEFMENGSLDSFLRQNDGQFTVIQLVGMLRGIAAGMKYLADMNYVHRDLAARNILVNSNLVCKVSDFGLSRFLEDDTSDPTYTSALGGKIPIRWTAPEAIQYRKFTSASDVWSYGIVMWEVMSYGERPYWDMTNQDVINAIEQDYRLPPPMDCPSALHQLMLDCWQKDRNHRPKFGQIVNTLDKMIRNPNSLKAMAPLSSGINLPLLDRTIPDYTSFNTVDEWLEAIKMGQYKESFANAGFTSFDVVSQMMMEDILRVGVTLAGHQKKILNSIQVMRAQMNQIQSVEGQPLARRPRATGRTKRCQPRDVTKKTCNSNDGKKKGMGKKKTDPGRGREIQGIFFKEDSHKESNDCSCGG
# [3] = molecular target: T2, Ephrin type-B receptor 2 (Homo sapiens); settings: at 10 µM
# [4] = molecular target: T3, Ephrin type-B receptor 3 (Homo sapiens) (UniProt P54753); settings: at 1 µM
# T3 sequence (whole entry): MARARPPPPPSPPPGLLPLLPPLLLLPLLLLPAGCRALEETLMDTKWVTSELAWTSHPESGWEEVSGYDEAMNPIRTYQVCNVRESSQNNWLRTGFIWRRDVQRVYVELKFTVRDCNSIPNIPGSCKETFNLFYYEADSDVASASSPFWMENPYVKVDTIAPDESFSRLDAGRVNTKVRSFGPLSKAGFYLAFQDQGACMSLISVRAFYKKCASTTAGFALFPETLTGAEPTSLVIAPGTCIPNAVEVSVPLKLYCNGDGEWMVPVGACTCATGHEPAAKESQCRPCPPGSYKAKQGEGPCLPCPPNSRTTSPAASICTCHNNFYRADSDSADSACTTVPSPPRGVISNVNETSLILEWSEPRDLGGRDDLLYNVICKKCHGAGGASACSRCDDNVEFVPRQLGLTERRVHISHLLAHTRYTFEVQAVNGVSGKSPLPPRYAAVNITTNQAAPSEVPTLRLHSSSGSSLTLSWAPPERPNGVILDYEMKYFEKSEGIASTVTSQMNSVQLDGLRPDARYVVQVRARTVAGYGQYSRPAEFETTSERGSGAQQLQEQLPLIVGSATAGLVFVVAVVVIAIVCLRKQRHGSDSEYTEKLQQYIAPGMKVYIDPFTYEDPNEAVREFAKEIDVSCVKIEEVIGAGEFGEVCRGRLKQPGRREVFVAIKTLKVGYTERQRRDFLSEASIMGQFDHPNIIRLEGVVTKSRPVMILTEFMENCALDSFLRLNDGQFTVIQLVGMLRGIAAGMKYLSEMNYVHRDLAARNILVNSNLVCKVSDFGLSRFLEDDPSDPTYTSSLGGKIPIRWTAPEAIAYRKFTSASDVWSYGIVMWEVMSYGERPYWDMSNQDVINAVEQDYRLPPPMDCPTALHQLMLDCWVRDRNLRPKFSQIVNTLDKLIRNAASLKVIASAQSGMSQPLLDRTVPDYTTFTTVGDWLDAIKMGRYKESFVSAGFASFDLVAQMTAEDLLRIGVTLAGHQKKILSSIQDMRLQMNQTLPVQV
# [5] = molecular target: T3, Ephrin type-B receptor 3 (Homo sapiens); settings: at 10 µM
# [6] = molecular target: T4, Ephrin type-B receptor 4 (Homo sapiens) (UniProt P54760); settings: at 1 µM
# T4 sequence (whole entry): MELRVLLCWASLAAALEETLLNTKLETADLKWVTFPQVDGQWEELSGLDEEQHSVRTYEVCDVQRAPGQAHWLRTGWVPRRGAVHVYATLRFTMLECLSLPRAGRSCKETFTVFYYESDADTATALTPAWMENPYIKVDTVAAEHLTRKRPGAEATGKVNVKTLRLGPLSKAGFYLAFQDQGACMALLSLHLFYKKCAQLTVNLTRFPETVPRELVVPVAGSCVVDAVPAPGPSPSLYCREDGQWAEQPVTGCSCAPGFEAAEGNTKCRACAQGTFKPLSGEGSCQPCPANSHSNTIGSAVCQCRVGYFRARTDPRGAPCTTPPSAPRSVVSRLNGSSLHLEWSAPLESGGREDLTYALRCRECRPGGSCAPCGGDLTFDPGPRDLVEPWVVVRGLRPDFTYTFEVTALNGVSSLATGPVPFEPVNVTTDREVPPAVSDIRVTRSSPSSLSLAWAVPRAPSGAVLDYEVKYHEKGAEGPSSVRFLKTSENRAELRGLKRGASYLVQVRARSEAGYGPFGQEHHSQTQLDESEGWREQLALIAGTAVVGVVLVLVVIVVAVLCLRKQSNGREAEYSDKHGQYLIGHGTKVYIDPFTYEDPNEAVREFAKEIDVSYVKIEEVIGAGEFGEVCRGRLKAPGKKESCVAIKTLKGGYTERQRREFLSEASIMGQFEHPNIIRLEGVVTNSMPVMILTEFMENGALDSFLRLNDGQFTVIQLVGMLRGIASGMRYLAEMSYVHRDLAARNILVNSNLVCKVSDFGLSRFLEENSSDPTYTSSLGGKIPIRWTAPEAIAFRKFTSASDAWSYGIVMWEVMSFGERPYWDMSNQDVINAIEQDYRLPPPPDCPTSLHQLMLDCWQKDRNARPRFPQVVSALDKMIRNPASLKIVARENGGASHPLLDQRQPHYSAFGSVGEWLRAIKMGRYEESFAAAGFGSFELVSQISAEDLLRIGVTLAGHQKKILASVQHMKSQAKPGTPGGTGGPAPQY
# [7] = molecular target: T4, Ephrin type-B receptor 4 (Homo sapiens); settings: at 10 µM
# [8] = molecular target: Receptor tyrosine-protein kinase erbB-4 (Homo sapiens) (UniProt Q15303); settings: at 1 µM
# [9] = molecular target: Receptor tyrosine-protein kinase erbB-4 (Homo sapiens) (UniProt Q15303); settings: at 10 µM
# [10] = molecular target: Focal adhesion kinase 1 (Homo sapiens) (UniProt Q05397); settings: at 1 µM
# Sequence of Focal adhesion kinase 1 (Homo sapiens) (Q05397 2-1052 limits assumed): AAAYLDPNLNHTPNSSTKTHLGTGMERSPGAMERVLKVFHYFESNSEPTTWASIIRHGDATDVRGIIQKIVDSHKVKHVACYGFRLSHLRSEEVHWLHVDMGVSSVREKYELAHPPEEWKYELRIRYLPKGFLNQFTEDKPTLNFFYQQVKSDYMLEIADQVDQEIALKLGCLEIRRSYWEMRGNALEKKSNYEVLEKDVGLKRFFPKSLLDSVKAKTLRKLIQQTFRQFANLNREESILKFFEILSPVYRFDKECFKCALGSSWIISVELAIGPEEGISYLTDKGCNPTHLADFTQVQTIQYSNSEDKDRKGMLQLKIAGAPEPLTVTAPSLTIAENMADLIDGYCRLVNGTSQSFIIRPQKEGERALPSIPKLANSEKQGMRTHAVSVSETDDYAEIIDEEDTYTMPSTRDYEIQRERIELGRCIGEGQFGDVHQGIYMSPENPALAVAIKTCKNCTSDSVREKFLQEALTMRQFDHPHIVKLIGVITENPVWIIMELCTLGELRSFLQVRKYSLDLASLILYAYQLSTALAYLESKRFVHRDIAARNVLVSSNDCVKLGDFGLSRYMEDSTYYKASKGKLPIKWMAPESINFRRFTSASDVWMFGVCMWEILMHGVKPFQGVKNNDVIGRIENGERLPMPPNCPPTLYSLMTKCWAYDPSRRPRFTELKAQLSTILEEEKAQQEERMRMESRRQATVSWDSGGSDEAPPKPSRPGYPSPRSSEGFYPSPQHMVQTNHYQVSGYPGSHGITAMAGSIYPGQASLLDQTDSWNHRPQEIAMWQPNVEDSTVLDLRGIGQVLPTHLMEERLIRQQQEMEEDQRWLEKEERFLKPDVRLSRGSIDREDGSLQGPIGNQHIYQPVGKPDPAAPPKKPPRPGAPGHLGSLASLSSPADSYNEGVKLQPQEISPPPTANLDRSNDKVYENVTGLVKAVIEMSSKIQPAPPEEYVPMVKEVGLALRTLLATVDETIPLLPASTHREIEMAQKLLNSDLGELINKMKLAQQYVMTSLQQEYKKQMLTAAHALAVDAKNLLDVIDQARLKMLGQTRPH
# [11] = molecular target: Focal adhesion kinase 1 (Homo sapiens) (UniProt Q05397); settings: at 10 µM
# [12] = molecular target: Fibroblast growth factor receptor 1 (Homo sapiens) (UniProt P11362); settings: at 1 µM
# Sequence of Fibroblast growth factor receptor 1 (Homo sapiens) (P11362 22-822 limits assumed): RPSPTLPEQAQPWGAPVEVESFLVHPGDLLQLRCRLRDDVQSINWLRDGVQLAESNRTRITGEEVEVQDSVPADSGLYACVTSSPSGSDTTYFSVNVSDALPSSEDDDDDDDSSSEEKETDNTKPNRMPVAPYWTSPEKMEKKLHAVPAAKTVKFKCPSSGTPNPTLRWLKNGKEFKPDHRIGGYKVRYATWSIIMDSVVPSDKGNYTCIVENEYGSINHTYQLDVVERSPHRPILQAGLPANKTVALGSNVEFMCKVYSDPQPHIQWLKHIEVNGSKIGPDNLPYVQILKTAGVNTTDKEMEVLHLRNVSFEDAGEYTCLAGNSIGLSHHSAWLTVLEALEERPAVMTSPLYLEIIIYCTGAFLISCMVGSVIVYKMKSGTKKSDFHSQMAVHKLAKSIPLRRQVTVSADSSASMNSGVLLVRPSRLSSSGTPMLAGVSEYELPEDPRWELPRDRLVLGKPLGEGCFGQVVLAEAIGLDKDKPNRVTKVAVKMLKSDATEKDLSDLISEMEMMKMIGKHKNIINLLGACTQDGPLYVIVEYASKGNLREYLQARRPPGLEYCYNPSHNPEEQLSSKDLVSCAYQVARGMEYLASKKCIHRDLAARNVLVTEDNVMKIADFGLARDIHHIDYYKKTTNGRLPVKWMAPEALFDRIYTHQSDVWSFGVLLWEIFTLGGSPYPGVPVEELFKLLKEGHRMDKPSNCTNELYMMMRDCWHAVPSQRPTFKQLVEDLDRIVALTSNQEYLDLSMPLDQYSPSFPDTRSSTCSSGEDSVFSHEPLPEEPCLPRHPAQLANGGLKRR
# [13] = molecular target: Fibroblast growth factor receptor 1 (Homo sapiens) (UniProt P11362); settings: at 10 µM
# [14] = molecular target: Fibroblast growth factor receptor 2 (Homo sapiens) (UniProt P21802); settings: at 1 µM
# Sequence of Fibroblast growth factor receptor 2 (Homo sapiens) (P21802 22-821 limits assumed): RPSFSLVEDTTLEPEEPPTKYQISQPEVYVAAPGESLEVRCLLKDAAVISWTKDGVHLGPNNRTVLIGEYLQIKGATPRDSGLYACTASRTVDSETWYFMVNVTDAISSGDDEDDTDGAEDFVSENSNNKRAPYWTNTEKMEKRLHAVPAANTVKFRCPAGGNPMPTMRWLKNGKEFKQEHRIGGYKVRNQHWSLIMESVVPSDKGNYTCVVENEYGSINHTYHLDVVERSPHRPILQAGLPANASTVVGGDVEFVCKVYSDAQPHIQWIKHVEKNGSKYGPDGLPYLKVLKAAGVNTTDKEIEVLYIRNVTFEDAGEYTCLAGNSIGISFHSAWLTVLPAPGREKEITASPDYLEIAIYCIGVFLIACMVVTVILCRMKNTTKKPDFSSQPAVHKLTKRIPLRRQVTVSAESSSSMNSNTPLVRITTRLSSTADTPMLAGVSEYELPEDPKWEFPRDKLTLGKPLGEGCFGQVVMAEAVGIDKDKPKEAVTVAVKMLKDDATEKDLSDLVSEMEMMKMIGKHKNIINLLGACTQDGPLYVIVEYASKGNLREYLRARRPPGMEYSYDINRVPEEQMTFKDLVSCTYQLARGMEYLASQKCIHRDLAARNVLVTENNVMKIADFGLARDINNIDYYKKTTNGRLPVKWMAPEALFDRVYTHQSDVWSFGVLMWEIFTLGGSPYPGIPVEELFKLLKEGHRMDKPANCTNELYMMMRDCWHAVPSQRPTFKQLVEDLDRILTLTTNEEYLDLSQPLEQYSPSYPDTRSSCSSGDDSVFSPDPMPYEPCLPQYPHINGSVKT
# [15] = molecular target: Fibroblast growth factor receptor 2 (Homo sapiens) (UniProt P21802); settings: at 10 µM
# [16] = molecular target: Fibroblast growth factor receptor 3 (Homo sapiens) (UniProt P22607); settings: at 1 µM
# Sequence of Fibroblast growth factor receptor 3 (Homo sapiens) (P22607 23-806 limits assumed): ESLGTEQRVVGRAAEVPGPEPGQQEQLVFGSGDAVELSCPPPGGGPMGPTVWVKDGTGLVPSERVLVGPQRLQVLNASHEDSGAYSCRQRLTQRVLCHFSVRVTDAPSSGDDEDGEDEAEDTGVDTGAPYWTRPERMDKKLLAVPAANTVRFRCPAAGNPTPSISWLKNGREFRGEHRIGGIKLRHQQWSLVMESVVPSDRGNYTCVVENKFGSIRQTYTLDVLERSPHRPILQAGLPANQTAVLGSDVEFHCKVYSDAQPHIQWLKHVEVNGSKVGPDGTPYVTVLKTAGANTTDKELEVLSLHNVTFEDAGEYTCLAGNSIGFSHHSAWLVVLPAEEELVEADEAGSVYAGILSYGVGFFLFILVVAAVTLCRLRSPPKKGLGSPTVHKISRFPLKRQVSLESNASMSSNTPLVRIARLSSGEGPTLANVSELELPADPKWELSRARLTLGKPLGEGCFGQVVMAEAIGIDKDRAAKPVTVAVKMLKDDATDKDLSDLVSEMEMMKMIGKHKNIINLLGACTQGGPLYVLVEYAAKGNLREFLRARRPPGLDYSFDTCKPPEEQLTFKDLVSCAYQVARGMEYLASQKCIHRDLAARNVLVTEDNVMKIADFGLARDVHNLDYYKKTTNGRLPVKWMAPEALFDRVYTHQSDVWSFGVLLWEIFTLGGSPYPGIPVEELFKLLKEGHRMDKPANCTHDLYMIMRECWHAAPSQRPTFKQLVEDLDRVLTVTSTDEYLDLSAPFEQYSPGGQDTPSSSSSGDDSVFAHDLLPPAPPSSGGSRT
# [17] = molecular target: Fibroblast growth factor receptor 3 (Homo sapiens) (UniProt P22607); settings: at 10 µM
# [18] = molecular target: Fibroblast growth factor receptor 4 (Homo sapiens) (UniProt P22455); settings: at 1 µM
# Sequence of Fibroblast growth factor receptor 4 (Homo sapiens) (P22455 22-802 limits assumed): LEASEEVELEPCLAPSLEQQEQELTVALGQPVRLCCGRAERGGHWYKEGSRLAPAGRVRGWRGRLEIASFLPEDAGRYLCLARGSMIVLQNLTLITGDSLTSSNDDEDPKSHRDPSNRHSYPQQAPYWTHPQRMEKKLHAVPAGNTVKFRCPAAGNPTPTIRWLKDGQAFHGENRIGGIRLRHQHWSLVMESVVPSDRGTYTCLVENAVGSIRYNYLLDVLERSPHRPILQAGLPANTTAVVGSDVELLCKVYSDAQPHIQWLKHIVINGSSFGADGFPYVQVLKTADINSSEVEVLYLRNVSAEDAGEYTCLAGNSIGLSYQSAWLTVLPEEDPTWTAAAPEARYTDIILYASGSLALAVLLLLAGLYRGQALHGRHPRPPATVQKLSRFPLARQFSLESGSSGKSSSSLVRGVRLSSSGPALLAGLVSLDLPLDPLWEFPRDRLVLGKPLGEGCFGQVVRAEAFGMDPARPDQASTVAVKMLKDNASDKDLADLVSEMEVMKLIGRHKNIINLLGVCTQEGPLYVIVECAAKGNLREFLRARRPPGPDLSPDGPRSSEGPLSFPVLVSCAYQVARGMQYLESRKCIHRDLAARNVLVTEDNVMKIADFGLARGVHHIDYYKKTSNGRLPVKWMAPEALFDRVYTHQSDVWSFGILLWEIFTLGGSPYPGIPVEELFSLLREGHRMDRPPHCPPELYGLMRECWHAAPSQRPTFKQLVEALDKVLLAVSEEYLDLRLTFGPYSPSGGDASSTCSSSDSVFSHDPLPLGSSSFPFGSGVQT
# [19] = molecular target: Fibroblast growth factor receptor 4 (Homo sapiens) (UniProt P22455); settings: at 10 µM
# [20] = molecular target: Tyrosine-protein kinase Fer (Homo sapiens) (UniProt P16591); settings: at 1 µM
# Sequence of Tyrosine-protein kinase Fer (Homo sapiens) (P16591 whole entry, looked up): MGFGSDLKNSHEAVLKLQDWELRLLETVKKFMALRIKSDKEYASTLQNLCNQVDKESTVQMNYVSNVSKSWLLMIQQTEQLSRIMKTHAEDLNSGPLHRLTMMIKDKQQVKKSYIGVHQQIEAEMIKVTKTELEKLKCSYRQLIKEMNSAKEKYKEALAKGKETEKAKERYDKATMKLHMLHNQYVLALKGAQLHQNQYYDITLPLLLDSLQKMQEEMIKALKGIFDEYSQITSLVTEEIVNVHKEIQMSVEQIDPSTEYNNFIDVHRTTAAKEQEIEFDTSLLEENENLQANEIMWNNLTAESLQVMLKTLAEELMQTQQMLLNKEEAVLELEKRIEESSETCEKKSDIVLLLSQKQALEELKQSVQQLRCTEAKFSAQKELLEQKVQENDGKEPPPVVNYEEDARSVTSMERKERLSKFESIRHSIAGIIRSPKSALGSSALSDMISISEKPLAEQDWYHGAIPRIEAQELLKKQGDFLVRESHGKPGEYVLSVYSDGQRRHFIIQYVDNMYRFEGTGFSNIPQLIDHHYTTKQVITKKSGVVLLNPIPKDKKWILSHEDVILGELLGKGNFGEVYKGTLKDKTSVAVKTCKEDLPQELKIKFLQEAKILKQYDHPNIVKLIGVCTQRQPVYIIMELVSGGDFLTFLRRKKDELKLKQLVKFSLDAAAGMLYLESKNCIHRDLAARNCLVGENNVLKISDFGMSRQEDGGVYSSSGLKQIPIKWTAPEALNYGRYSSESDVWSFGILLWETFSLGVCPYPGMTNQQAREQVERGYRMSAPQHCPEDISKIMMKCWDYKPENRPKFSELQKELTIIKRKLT
SMILES,residual activity [1] [%],residual activity [2] [%],residual activity [3] [%],residual activity [4],residual activity [5] [%],residual activity [6] [%],residual activity [7] [%],residual activity [8] [%],residual activity [9] [%],residual activity [10] [%],residual activity [11] [%],residual activity [12] [%],residual activity [13] [%],residual activity [14] [%],residual activity [15] [%],residual activity [16] [%],residual activity [17] [%],residual activity [18] [%],residual activity [19] [%],residual activity [20] [%]
CCC(=O)Nc1ccc2ncnc(Nc3cccc(Br)c3)c2c1,97,105,55,111% (inactive),120,81,57,59,58,131,95,108,84,105,99,118,123,120,100,106
O=Nc1c(-c2c(O)[nH]c3ccccc23)[nH]c2ccccc12,13,91,13,105% (inactive),103,67,13,107,99,39,2,3,-1,22,2,20,2,100,45,70
Oc1n[nH]c2nnc(-c3c(-c4ccccc4)nn4ccccc34)cc12,83,123,128,109% (inactive),103,86,80,92,75,98,91,108,92,95,91,97,102,115,90,96
O=C(Nc1cccc(Nc2cc(Nc3cccc(C(F)(F)F)c3)ncn2)c1)C1CC1,69,101,99,90% (inactive),100,97,82,71,88,130,79,97,58,94,101,112,111,90,90,112
Cc1nc2cc3nc(-c4cccs4)cnc3cc2n1C,91,117,107,107% (inactive),124,108,119,116,113,80,105,102,41,72,30,79,23,119,95,113
Cn1cnc2cc3c(Nc4cccc(Br)c4)ncnc3cc21,42,77,5,110% (inactive),123,31,4,72,75,82,93,74,43,92,89,102,97,127,96,115
Ic1cccc(CSc2nnc(-c3ccncc3)o2)c1,84,106,109,104% (inactive),101,84,84,94,91,96,90,98,71,99,82,106,93,112,98,93
O=C1c2ccccc2-[n+]2ccc3c([nH]c4ccccc43)c21,85,114,116,100% (inactive),96,92,84,69,67,95,90,100,78,107,84,96,114,109,97,92
COc1ccc(CNc2nc(N(CCO)CCO)nc3c2ncn3C(C)C)cc1,77,113,106,113% (inactive),107,87,77,91,101,91,64,89,67,101,80,103,109,116,104,91
O=[N+]([O-])c1ccc(-c2nc(-c3ccc(F)cc3)c(-c3ccncc3)[nH]2)cc1,94,111,109,126% (inactive),82,89,76,76,75,107,102,102,82,112,99,109,99,122,92,100
O=c1cc(-c2cccc3c2Sc2ccccc2S3)oc(N2CCOCC2)c1,92,112,126,119% (inactive),121,113,118,105,92,109,116,120,95,106,81,112,84,104,88,115
c1ccc2c(-c3ccncc3)c[nH]c2c1,110,108,111,106% (inactive),112,111,108,88,,,65,,90,111,87,,,112,94,109
